# Assay results as given in PMC5349851, “Combinatorial bZIP dimers display complex DNA-binding specificity landscapes”.
# Assays:
# Assay in all cases: SELEX-seq (CSI, HT-SELEX, round 3); SELEX-seq: 1x PBS (10 mM phosphate, 137 mM NaCl, 2.7 mM KCl) pH 7.6, 2.5 mM DTT, 50 ng/ul poly dI-dC, 0.1% BSA, 50 nM biotinylated bZIP (1:3 with partner for heterodimers), 100 nM library, room temperature, 1 h, 3 rounds; high values mean tight binding
# Settings in all cases: protein: recombinant;recombinant; copies: 1;1; dsDNA, one strand shown
# [1] = biological target: NFE2L1;MAFG (Homo sapiens;Homo sapiens, UniProt Q14494;O15525 609-725;25-124, |)
# [2] = biological target: T1, NFIL3;NFIL3 (Homo sapiens;Homo sapiens, UniProt Q16649;Q16649 64-134;64-134, |)
# T1 sequence 1: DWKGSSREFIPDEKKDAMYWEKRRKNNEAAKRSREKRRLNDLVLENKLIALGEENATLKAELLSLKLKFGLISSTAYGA
# T1 sequence 2: T1 sequence 1
# [3] = biological target: MAFG;MAFG (Homo sapiens;Homo sapiens, UniProt O15525;O15525 25-124;25-124, |)
# [4] = biological target: T2, ATF5;BATF2 (Homo sapiens;Homo sapiens, UniProt Q9Y2D1;Q8N1L9 199-275;8-85, |)
# T2 sequence 1: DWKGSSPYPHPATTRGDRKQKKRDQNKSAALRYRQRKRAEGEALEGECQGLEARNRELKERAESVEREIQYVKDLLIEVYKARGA
# T2 sequence 2: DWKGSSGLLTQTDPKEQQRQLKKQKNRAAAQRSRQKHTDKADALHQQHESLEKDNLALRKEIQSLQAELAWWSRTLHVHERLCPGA
# [5] = biological target: NFE2;MAFG (Homo sapiens;Homo sapiens, UniProt Q16621;O15525 221-337;25-124, |)
# [6] = biological target: T3, HLF;HLF (Homo sapiens;Homo sapiens, UniProt Q16534;Q16534 216-293;216-293, |)
# T3 sequence 1: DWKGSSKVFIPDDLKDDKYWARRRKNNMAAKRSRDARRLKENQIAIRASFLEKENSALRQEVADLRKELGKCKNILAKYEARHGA
# T3 sequence 2: T3 sequence 1
# [7] = biological target: MAFB;FOSL1 (Homo sapiens;Homo sapiens, UniProt Q9Y5Q3;P15407 212-305;96-169, |)
# Sequence of MAFB;FOSL1 (Q9Y5Q3 other isoform, or with tags, fused parts or gaps |, chain 1 of 2): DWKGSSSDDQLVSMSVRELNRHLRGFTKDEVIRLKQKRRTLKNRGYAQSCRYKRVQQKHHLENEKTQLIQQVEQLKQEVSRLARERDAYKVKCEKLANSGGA
# Sequence of MAFB;FOSL1 (P15407 other isoform, or with tags, fused parts or gaps |, chain 2 of 2): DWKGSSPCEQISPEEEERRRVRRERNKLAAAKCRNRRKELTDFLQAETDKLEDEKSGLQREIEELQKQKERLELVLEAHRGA
# [8] = biological target: MAFB;ATF5 (Homo sapiens;Homo sapiens, UniProt Q9Y5Q3;Q9Y2D1 212-305;199-275, |)
# [9] = biological target: T4, ATF5;CREB3L3 (Homo sapiens;Homo sapiens, UniProt Q9Y2D1;Q68CJ9 199-275;234-311, |)
# T4 sequence 1: T2 sequence 1
# T4 sequence 2: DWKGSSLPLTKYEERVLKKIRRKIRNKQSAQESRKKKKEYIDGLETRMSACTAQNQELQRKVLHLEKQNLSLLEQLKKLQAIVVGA
# [10] = biological target: T5, NFE2;NFE2 (Homo sapiens;Homo sapiens, UniProt Q16621;Q16621 221-337;221-337, |)
# T5 sequence 1: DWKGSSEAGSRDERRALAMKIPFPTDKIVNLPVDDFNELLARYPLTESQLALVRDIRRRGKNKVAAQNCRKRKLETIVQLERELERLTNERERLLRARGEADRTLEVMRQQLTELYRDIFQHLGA
# T5 sequence 2: T5 sequence 1
Sequence,binding signal [1],binding signal [2],binding signal [3],binding signal [4],binding signal [5],binding signal [6],binding signal [7],binding signal [8],binding signal [9],binding signal [10]
ATGACGGAAT,0.00175 relative CSI intensity (max = 1),0.00935 relative CSI intensity (max = 1),0.00454 relative CSI intensity (max = 1),,,,,,,
ATGATGCAAT,0.00579 relative CSI intensity (max = 1),0.107 relative CSI intensity (max = 1),0.00357 relative CSI intensity (max = 1),0.02 relative CSI intensity (max = 1),0.0058 relative CSI intensity (max = 1),0.0587 relative CSI intensity (max = 1),0.00125 relative CSI intensity (max = 1),0.00407 relative CSI intensity (max = 1),,
ATGACGTCAT,0.0138 relative CSI intensity (max = 1),0.344 relative CSI intensity (max = 1),0.0131 relative CSI intensity (max = 1),0.86 relative CSI intensity (max = 1),0.0346 relative CSI intensity (max = 1),0.205 relative CSI intensity (max = 1),0.196 relative CSI intensity (max = 1),0.148 relative CSI intensity (max = 1),1 relative CSI intensity (max = 1),0.112 relative CSI intensity (max = 1)
CCTGACGTCA,,0.00977 relative CSI intensity (max = 1),,0.0163 relative CSI intensity (max = 1),0.00227 relative CSI intensity (max = 1),,0.0285 relative CSI intensity (max = 1),0.0743 relative CSI intensity (max = 1),0.00229 relative CSI intensity (max = 1),
ATGACGCAAT,0.00759 relative CSI intensity (max = 1),0.224 relative CSI intensity (max = 1),,0.0275 relative CSI intensity (max = 1),0.00814 relative CSI intensity (max = 1),0.245 relative CSI intensity (max = 1),0.00163 relative CSI intensity (max = 1),0.00342 relative CSI intensity (max = 1),,0.0016 relative CSI intensity (max = 1)
ATGACGTAAT,0.0021 relative CSI intensity (max = 1),0.7 relative CSI intensity (max = 1),0.0106 relative CSI intensity (max = 1),0.174 relative CSI intensity (max = 1),0.00855 relative CSI intensity (max = 1),0.728 relative CSI intensity (max = 1),0.00946 relative CSI intensity (max = 1),0.0179 relative CSI intensity (max = 1),0.00383 relative CSI intensity (max = 1),0.00452 relative CSI intensity (max = 1)
